Data published in the supplement of paper PMC6411743.
± gives the standard deviation of the averaged measurements. Of roughly 6,500 targets only a part is listed; those with the largest changes were picked by preference.

Compound: Nc1ncnc2c1ncn2[C@@H]1O[C@H](COP(=O)(O)OP(=O)(O)OP(=O)(O)O)[C@@H](O)[C@H]1O [adenosine triphosphate]
Test: NP40-soluble protein abundance relative to vehicle (solubility fold change) (ratio); higher = more soluble protein in presence of ATP
Procedure, shortened: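 Crude Jurkat lysate, prepared by Dounce homogenisation, was exposed to eight concentrations from 0.1 to 10 mM for 10 min at room temperature and then 3 min at 37 °C. Solubilisation used 0.8% NP40 with benzonase for 60 min at 4 °C, followed by ultracentrifugation and TMT labelling of the supernatant for LC-MS/MS. After vsn normalisation of intensities, each value is the fold change against the detergent-processed vehicle within each replicate, across three independent experiments.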

UniProt Q9NZ72, sequence (Q9NZ72 whole entry, one chain of several): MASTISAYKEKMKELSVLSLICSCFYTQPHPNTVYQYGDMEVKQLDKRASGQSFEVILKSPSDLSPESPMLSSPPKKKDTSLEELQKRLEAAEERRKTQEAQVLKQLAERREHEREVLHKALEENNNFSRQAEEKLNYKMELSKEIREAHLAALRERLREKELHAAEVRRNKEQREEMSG
UniProt O43676, sequence (O43676 whole entry, one chain of several): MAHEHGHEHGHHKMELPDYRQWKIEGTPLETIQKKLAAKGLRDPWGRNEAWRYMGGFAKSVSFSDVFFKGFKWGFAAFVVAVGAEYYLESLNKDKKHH
UniProt Q14160, sequence (Q14160 whole entry, looked up, one chain of several): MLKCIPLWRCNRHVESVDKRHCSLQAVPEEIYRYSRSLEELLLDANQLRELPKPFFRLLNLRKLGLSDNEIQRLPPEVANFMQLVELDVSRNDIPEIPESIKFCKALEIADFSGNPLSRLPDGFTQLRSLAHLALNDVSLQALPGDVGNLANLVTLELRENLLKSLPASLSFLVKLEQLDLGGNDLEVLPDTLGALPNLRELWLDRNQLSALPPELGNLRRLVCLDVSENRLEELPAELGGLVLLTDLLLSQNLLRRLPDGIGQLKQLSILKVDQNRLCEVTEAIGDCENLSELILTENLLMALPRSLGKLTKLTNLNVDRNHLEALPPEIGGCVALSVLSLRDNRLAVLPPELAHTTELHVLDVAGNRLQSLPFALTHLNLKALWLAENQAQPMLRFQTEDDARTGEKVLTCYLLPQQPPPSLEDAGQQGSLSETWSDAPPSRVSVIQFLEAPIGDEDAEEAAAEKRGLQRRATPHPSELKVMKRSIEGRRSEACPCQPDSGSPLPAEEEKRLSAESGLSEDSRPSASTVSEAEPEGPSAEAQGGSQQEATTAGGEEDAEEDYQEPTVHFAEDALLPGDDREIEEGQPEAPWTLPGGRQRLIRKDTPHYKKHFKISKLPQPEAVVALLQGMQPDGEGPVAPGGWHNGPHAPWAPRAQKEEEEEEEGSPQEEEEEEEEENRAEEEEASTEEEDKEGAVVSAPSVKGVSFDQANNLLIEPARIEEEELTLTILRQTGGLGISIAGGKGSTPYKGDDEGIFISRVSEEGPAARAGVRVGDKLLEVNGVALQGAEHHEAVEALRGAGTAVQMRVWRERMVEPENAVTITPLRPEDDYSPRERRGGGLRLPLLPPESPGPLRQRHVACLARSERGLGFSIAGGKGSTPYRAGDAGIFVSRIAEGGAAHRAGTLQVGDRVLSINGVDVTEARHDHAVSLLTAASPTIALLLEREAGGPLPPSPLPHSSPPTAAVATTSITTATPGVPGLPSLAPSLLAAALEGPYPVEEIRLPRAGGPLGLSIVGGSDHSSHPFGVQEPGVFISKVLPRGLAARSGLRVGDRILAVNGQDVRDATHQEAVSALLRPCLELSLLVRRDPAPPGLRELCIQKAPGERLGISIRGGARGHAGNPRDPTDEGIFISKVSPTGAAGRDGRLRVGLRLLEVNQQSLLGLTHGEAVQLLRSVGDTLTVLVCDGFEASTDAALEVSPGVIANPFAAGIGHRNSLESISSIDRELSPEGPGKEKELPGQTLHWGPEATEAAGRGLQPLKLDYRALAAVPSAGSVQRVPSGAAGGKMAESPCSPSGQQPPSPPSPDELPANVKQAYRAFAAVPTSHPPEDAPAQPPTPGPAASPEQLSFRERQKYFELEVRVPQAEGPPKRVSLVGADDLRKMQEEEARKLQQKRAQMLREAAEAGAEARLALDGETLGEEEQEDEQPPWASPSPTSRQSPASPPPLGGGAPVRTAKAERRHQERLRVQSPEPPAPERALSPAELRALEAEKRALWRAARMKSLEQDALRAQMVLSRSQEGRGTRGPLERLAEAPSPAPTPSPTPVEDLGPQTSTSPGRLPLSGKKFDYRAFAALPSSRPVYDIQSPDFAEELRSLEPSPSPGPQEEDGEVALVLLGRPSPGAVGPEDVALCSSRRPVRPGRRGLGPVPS
UniProt O60287, sequence (O60287 whole entry): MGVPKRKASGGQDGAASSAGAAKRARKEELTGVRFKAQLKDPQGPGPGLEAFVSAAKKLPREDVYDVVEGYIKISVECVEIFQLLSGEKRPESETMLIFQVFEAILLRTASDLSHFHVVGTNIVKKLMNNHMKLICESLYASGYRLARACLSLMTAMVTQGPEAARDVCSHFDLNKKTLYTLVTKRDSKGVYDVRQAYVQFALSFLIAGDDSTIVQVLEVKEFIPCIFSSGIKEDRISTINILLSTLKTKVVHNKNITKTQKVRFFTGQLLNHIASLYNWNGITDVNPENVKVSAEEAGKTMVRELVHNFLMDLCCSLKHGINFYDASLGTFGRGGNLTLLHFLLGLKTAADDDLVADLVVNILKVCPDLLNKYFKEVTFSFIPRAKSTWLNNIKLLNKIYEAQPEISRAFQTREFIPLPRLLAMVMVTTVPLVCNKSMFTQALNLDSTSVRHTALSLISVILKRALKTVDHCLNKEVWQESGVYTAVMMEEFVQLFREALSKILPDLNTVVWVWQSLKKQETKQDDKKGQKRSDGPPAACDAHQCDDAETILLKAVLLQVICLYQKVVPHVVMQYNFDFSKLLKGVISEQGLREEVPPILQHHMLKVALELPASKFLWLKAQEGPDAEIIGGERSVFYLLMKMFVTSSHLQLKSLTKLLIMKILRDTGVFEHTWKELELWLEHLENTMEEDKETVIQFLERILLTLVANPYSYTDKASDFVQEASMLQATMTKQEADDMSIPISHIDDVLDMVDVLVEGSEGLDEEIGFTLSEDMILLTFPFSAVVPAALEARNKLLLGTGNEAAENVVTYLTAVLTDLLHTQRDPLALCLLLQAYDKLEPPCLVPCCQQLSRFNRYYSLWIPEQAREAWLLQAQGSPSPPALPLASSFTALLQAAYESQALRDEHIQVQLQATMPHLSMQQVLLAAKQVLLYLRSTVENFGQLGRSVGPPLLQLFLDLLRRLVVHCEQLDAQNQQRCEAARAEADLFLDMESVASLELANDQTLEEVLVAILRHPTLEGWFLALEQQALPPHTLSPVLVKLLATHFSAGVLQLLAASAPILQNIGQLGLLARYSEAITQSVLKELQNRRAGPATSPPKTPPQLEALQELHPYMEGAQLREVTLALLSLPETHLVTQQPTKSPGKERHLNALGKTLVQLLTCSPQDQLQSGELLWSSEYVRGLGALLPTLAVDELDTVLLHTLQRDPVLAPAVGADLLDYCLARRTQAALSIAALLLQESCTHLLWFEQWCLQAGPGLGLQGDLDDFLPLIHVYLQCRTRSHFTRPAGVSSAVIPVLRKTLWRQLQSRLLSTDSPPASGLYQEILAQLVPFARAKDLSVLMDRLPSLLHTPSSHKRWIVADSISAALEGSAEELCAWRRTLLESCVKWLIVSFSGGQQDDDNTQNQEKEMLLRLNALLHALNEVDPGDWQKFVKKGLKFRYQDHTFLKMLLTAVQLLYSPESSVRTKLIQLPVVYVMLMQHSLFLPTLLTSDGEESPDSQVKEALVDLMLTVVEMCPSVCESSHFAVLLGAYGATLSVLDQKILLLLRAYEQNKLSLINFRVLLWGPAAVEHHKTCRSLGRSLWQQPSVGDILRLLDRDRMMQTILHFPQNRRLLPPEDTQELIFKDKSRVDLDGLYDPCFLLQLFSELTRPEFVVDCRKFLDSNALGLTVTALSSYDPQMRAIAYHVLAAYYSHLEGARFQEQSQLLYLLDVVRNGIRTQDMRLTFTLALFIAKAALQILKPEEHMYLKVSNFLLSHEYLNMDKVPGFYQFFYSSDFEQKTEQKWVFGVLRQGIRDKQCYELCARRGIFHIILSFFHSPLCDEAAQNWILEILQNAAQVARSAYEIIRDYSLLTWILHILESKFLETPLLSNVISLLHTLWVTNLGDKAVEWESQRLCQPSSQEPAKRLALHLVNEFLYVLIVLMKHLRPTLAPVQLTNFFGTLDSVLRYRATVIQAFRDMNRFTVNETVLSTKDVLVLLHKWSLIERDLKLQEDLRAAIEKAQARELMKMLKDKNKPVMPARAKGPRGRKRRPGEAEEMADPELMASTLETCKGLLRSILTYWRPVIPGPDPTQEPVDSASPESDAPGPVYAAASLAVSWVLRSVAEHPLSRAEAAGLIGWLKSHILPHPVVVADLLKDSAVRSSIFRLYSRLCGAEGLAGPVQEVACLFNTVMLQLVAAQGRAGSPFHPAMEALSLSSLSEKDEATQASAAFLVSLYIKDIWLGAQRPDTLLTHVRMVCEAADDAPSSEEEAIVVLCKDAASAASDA
UniProt P09234, sequence (P09234 whole entry, one chain of several): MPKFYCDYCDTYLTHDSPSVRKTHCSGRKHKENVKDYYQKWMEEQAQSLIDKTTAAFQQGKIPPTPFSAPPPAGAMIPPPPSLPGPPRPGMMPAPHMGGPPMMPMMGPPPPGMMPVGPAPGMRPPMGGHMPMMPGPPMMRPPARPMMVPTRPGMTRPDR
UniProt Q8WYJ6, sequence (Q8WYJ6 whole entry, one chain of several): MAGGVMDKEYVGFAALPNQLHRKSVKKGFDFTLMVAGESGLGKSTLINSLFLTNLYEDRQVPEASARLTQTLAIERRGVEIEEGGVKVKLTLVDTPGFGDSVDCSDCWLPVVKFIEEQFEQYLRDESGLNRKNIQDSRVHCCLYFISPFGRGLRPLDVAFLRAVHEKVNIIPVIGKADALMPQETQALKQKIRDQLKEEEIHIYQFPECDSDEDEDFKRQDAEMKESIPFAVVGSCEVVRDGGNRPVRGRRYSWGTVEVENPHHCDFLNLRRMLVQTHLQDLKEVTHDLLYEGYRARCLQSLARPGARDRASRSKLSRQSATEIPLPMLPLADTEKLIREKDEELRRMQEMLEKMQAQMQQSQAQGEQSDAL
UniProt O43809, sequence (O43809 whole entry): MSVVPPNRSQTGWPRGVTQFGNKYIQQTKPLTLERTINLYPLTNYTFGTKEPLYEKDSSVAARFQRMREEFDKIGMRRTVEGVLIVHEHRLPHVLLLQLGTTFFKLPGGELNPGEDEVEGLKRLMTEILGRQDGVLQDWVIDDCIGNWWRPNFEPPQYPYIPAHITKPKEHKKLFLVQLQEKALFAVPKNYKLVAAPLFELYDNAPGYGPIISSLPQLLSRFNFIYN

Target	NP40-soluble protein abundance (concentration: 1mM)	NP40-soluble protein abundance (concentration: 2mM)	NP40-soluble protein abundance (concentration: 4mM)	NP40-soluble protein abundance (concentration: 6mM)	NP40-soluble protein abundance (concentration: 8mM)	NP40-soluble protein abundance (concentration: 10mM)
MYO1G (UniProt B0I1T2)	3.09 ± 0.27	3.32 ± 0.48	3.48 ± 0.58	3.19 ± 0.4	3.7 ± 0.64	3.52 ± 0.5
A0A0A0MRR7|P09234 (UniProt P09234)	1.34 ± 0.087	1.39 ± 0.078	1.56 ± 0.062	1.87 ± 0.2	1.83 ± 0.041	1.84 ± 0.1
J3QL71|Q96FV2 (UniProt Q96FV2)	0.96 ± 0.029	0.97 ± 0.011	0.98 ± 0.025	0.944 ± 0.019	0.959 ± 0.032	0.984 ± 0.015
J3KQ34|Q9H9Q2 (UniProt Q9H9Q2)	0.89 ± 0.097	0.87 ± 0.04	0.855 ± 0.072	0.873 ± 0.093	0.878 ± 0.032	0.77 ± 0.1
G5E9W3|Q9UKF6 (UniProt Q9UKF6)	1.09 ± 0.073	1.1 ± 0.029	1.14 ± 0.025	1.11 ± 0.048	1.14 ± 0.029	1.18 ± 0.052
UniProt A0FGR8-2|H7BXI1|A0FGR8-6	1 ± 0.026	1.02 ± 0.025	1.02 ± 0.015	0.997 ± 0.052	1.02 ± 0.03	1.02 ± 0.047
A0A0B4J220 (UniProt E9PRG8)	1.02 ± 0.028	1.11 ± 0.066	1.27 ± 0.17	1.31 ± 0.091	1.42 ± 0.27	1.56 ± 0.23
PSMD12 (UniProt O00232)	0.938 ± 0.063	0.894 ± 0.035	0.863 ± 0.015	0.843 ± 0.025	0.898 ± 0.031	0.885 ± 0.035
A0A0J9YW36|Q9NZ72|Q9NZ72-2 (UniProt Q9NZ72)	1.03 ± 0.25	1.21 ± 0.52	0.979 ± 0.12	1.18 ± 0.36	0.945 ± 0.1	0.863 ± 0.05
B4E1G1|E5RGY0|Q9BUN8|Q9BUN8-2 (UniProt Q9BUN8)	0.948 ± 0.084	0.979 ± 0.12	0.989 ± 0.083	0.975 ± 0.1	0.955 ± 0.021	1 ± 0.056
F8W9X7|Q567U6 (UniProt Q567U6)	0.974 ± 0.012	0.962 ± 0.017	0.959 ± 0.024	0.935 ± 0.015	0.951 ± 0.016	0.943 ± 0.028
A0A0A0MT22|M9MML4|P08575|P08575-2|X6R433 (UniProt P08575)	0.946 ± 0.026	0.9679 ± 0.0084	0.9321 ± 0.0056	0.967 ± 0.014	0.918 ± 0.018	0.943 ± 0.036
NUDT21 (UniProt O43809)	1.95 ± 0.11	2.06 ± 0.064	2.18 ± 0.1	2.25 ± 0.052	2.31 ± 0.1	2.213 ± 0.019
A0A0G2JPP5|Q14160|Q14160-3|A0A0G2JNZ2 (UniProt Q14160)	0.973 ± 0.016	0.96 ± 0.02	0.9694 ± 0.0075	0.98 ± 0.023	0.93 ± 0.021	0.941 ± 0.031
G3V0H0|O43913|O43913-2 (UniProt O43913)	1.03 ± 0.12	1.01 ± 0.097	1.02 ± 0.08	1 ± 0.13	1.08 ± 0.078	1.02 ± 0.061
URB1 (UniProt O60287)	1.29 ± 0.067	1.41 ± 0.043	1.65 ± 0.057	1.7 ± 0.12	1.94 ± 0.12	2.15 ± 0.084
B7ZC38|Q9NR46 (UniProt Q9NR46)	0.993 ± 0.015	0.977 ± 0.029	0.98 ± 0.033	0.981 ± 0.021	0.988 ± 0.056	0.936 ± 0.039
HAT1 (UniProt O14929)	1.01 ± 0.16	0.995 ± 0.098	0.957 ± 0.08	0.895 ± 0.15	0.97 ± 0.09	0.955 ± 0.04
A0A0B4J1Z1|C9JAB2|Q16629|Q16629-2|Q16629-3|Q16629-4 (UniProt Q16629)	1.7 ± 0.28	1.77 ± 0.28	1.89 ± 0.28	2.04 ± 0.31	1.98 ± 0.38	2.09 ± 0.36
A0A0U1RRK1|F6XEV2|Q9BPX6|Q9BPX6-3|Q9BPX6-2 (UniProt Q9BPX6)	1.01 ± 0.073	1.01 ± 0.045	1.04 ± 0.038	1.05 ± 0.067	1.07 ± 0.066	1.08 ± 0.058
TRIM38 (UniProt O00635)	0.949 ± 0.053	1 ± 0.018	0.988 ± 0.041	0.955 ± 0.046	0.986 ± 0.034	0.993 ± 0.045
I3L2M1|J3KNL2|Q8WYJ6 (UniProt Q8WYJ6)	0.941 ± 0.031	0.945 ± 0.017	0.948 ± 0.022	0.928 ± 0.033	0.932 ± 0.04	0.941 ± 0.033
C9JJN9|Q8N3P4|Q8N3P4-2|Q8N3P4-3 (UniProt Q8N3P4)	1.01 ± 0.053	0.984 ± 0.04	0.994 ± 0.068	0.9606 ± 0.0047	0.955 ± 0.039	0.979 ± 0.023
K7ENL9|Q96DM3 (UniProt Q96DM3)	1.04 ± 0.097	0.984 ± 0.027	1.02 ± 0.029	1.02 ± 0.058	1.02 ± 0.061	0.985 ± 0.03
C9JKQ2|O43676 (UniProt O43676)	0.921 ± 0.053	0.903 ± 0.08	0.867 ± 0.032	0.908 ± 0.048	0.862 ± 0.04	0.868 ± 0.042
E5RFJ1|Q96MF7 (UniProt Q96MF7)	1.04 ± 0.053	1.04 ± 0.012	1.03 ± 0.017	1.09 ± 0.036	1.01 ± 0.018	1 ± 0.034
A0A0A0MTC1|A0A0A0MTR7 (UniProt Q63HN8)	1.15 ± 0.14	1.11 ± 0.096	1.12 ± 0.083	1.03 ± 0.074	1.2 ± 0.049	1.11 ± 0.031
